# VHR inh abs – DUSP3 (human) phosphatase inhibition; P51452; recombinant VHR phosphatase, pNPP absorbance; inhibition, % at 13.3 µM; 290,000 tested, 0.52% active; AID 1654; in the data active means inhibition above about 50%
# Target sequence (P51452 whole entry, looked up): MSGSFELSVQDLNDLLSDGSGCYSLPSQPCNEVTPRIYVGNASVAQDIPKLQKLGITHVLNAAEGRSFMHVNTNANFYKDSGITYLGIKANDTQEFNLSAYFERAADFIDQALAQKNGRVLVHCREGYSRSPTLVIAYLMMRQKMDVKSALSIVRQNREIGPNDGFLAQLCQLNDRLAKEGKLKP
# PrPC surface inh – inhibitors of human cell surface prion protein PrPC | 370,000 tested, 0.43% active | TR-FRET read-out | inhibition, % at 13.8 µM | AID 720596 | P04156; in the data active means inhibition above about 24%; further: 0% = median of the test wells and 100% = reference compound wells
# MazEF act – activators of E. coli MazEF toxin-antitoxin RNase. P0AE70. 350,000 tested, 0.32% active. FAM/BHQ RNA-DNA oligo cleavage fluorescence, 5 h. activation, % at 20 µM. AID 504720; in the data active means activation above about 50%
# Target sequence (P0AE70 whole entry, looked up): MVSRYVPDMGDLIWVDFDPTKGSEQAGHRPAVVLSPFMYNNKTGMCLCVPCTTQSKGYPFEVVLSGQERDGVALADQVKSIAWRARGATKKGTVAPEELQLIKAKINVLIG
# 3CLpro inhibitor – SARS-CoV 3CLpro protease inhibition; inhibition, % at 6 µM; AID 1706; recombinant SARS-CoV 3CLpro, quenched FRET peptide cleavage; 290,000 tested, 0.14% active; P0C6X7; in the data active means inhibition above about 12%
# Mtb hypoxia rep – inhibitors of hypoxia-regulated fluorescent reporter in Mycobacterium tuberculosis | fluorescence inhibition, % (no concentration beside the values) | M. tuberculosis hypoxia-regulated fluorescent reporter, fluorescence | 300,000 tested, 0.1% active | AID 1159583; in the data active means fluorescence inhibition mostly above about 23%, no sharp cut-off; inactive means mostly below about 17%
# PrP 5UTR inh – suppresses PrP 5' UTR mRNA reporter expression. cell-based PrP 5' UTR mRNA reporter, plate reader. inhibition, % (test concentration not listed). 340,000 tested, 0.35% active. AID 488862; in the data active means inhibition above about 52%; further: 0 = median of the neutral control wells
# PrP 5UTR single – prion 5' UTR mRNA inhibition, cherry-pick retest; shares compounds with PrP 5UTR inh; cell-based prion protein 5' UTR reporter, plate reader; inhibition, % at 2.5 µM; 1,100 tested, 48% active; in the data active means inhibition above about 54%
# Active calls of the source: *; ? = inconclusive; / = not tested or not shown. A selection: hits, their analogues and other compounds. The true share with any hit is near 1.5%.
SMILES,VHR inh abs,PrPC surface inh,MazEF act,3CLpro inhibitor,Mtb hypoxia rep,PrP 5UTR inh,PrP 5UTR single
Cc1cc(C)cc(OCC(=O)N/N=C/c2ccc([N+](=O)[O-])o2)c1,20,-5,15,-2,/,-29,/
O=C(c1ccco1)N1CCN(S(=O)(=O)/C=C/c2ccccc2)CC1,5,-3,-1,-1,3,56*,11
COCc1cc(C)nc2sc(C(=O)Nc3ccccc3F)c(N)c12,10,1,5,0,15,-18,/
C=Cc1cc(OC)c2c(c1)c(=O)oc1c2cc(OC)c2c(O)ccc(C3OC(C)C(O)C(C)(O)C3O)c21 (stereo unspecified),/,31*,8,/,/,68*,75*
Cc1cc(/C=C2\SC(=S)N(C)C2=O)c(C)n1-c1ccccc1O,/,-3,-47,/,6,13,/
COc1ccc(OC)c(-c2nnc3n2N=C(c2ccc(OC)c(OC4CCCC4)c2)CS3)c1,/,20,2,/,7,65*,86*
CC(=O)Nc1ccc(C(=O)OCC(=O)c2cccc([N+](=O)[O-])c2)cc1,-2,-3,1,-2,/,-16,/
NCCCCC(NC(=O)C1CCNCC1)c1nnc(C(N)CO)o1 (stereo unspecified),/,/,/,/,12,/,/
O=[N+]([O-])c1cccc(NN=Cc2cccc3ccccc23)c1,/,/,/,/,11,/,/
OCC1=C[C@@H](O)[C@@H]2C=CO[C@@H](O[C@@H]3O[C@H](CO)[C@@H](O)[C@H](O)[C@H]3O)[C@H]12,/,3,16,/,3,65*,4
O=C(Nc1cccc([N+](=O)[O-])c1)C1CC(=O)N(Cc2ccccc2)C1 (stereo unspecified),8,-22,7,-4,13,-1,/
O=[N+]([O-])c1ccc(C=NNC(=S)Nc2ccccc2C(F)(F)F)o1,/,/,/,/,14,/,/
Cc1ccc(C2(c3ccccc3)NC(=O)N(CC(=O)NCc3ccccc3)C2=O)cc1C (stereo unspecified),/,16,-1,/,10,80*,-4
CCc1ccn2cc(-c3cc(-c4ccccc4)no3)nc2c1,17,16,-10,-3,10,71*,82*
CC(C)c1nnc(NC(=O)c2ccc3c(c2)OCO3)s1,33,2,6,-3,-2,54*,?
CCN1C=CC(=C2C(=O)c3ccccc3C2=O)C=C1,35,-38,-8,1,4,88*,91*
O=[N+]([O-])c1ccccc1NC(=S)NN=Cc1ccc(O)c(O)c1,/,/,/,/,17,/,/
CCOC(=O)C1=C(C)N=c2sc(=Cc3ccc(OCC(=O)O)cc3)c(=O)n2C1c1ccccc1 (stereo unspecified),/,/,/,/,-4,/,/
O=C(CNc1ccccc1)NN=Cc1cn(-c2ccccc2)nc1-c1ccccc1,/,/,/,/,6,/,/
COc1cc(C=NNC(=O)c2cc[n+]([O-])cc2)cc(OC)c1OC,/,/,/,/,15,/,/
CC(C)(C)NC(=S)N1CCC(C(=O)c2ccc(Cl)cc2)CC1,35,-1,5,-2,13,56*,12
COC(=O)C1CC1C(NS(=O)(=O)c1ccccc1)c1ccccc1 (stereo unspecified),/,/,/,/,6,/,/
O=C1c2ccc([N+](=O)[O-])cc2NC(c2ccco2)N1N=Cc1ccco1 (stereo unspecified),/,/,/,/,5,/,/
Nc1nc(-c2ccc(NC(=O)c3ccco3)cc2)cs1,-8,7,14,-2,13,67*,16
O=c1oc2ccccc2cc1-c1cn2ccccc2n1,6,-12,-14,3,3,81*,?
SMILES,VHR inh abs,PrPC surface inh,MazEF act,3CLpro inhibitor,Mtb hypoxia rep,PrP 5UTR inh,PrP 5UTR single
CC(C)(C)CC(C)(C)c1ccc(OCC(=O)NN=Cc2ccc(S(=O)(=O)O)o2)cc1,/,/,/,/,2,/,/
Cn1c(O)c(C=NC2CCCCC2)c(=O)[nH]c1=S,10,6,-3,-2,1,53*,-21
O=C1C=C(c2cccc(Cl)c2O)CC(c2ccc(Cl)cc2)C1 (stereo unspecified),/,/,/,/,8,/,/
Cc1ccc(NC(=O)CN(C)C(=O)C2COc3ccccc3O2)cc1 (stereo unspecified),13,-1,-1,6,8,75*,-9
O=C(CNC(=O)C12CC3CC(CC(C3)C1)C2)NN=Cc1ccco1,/,/,/,/,14,/,/
COc1ccc(C(=O)N/C(=C\c2ccc3c(c2)OCO3)C(=O)N2CCOCC2)cc1,-15,0,5,-4,-7,77*,?
